Screening results (PubChem)
A selection: hits, their analogues and other compounds. The true share with any hit is near 4.6%.
MARV entry inh = qHTS for inhibitors of binding or entry into cells for Marburg Virus. Marburg virus pseudotyped entry inhibition, cell reporter. Potency, µM (top dose mostly 37.8 µM), most hits filed as inhibitors. 300,000 compounds, 1.8% hits. AID 540276, 2011; calls by dose curve; tested in HEK293 cells
HCV inhibitor = qHTS Assay for Inhibitors of Hepatitis C Virus (HCV); 340,000 compounds, 3.4% hits; Huh7.5.1 HCVcc-Cre infection, luciferase reporter, 44 h; Potency, µM (titrated, usually from 41.8 µM), actives largely listed as inhibitors; AID 651820, 2012; active = well fitted inhibition curve with a large enough effect; inconclusive = small, poorly fitted or top-dose-only effect, or another doubt; inactive = no such curve, though single readings can be large or run the other way
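HCVcc-Cre virus at an moi near 0.5 was added right after compound to cells cultured 4 h from seeding (1,000 cells/well). Luciferase activity was determined 44 h later, 15 min after substrate addition at RT.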
Vaccinia mCherry = qHTS for Stage-Specific Inhibitors of Vaccinia Orthopoxvirus: mCherry Reporter Primary qHTS. AID 720579, 2013. Potency, µM (titrated, usually from 36.5 µM), most hits filed as inhibitors. Vaccinia virus mCherry reporter infection, fluorescence. 310,000 compounds, 0.63% hits; calls by dose curve; tested in A549 cells; also: nearly all actives have a fitted effect of over 35% in size
LASV entry inh = qHTS for Inhibitors of binding or entry into cells for Lassa Virus; Lassa virus pseudotype entry inhibition, cell reporter; Potency, µM (series often up to 37.9 µM), actives largely listed as inhibitors; 300,000 compounds, 1.2% hits; calls by dose curve; tested in HEK293 cells; also: nearly all actives have a fitted effect of over 50% in size
VACV Venus inh = qHTS for Stage-Specific Inhibitors of Vaccinia Orthopoxvirus: Venus Reporter Primary qHTS. Vaccinia virus Venus reporter expression, fluorescence. Potency, µM (titrated, usually from 36.5 µM), most hits filed as inhibitors. 330,000 compounds, 0.46% hits. AID 720580, 2013; calls by dose curve; tested in A549 cells; also: nearly all actives have a fitted effect of over 30% in size
Large screens that a line does not name were inactive.

c1ccc(-c2nc(NC3CCCC3)c3ccccc3n2)cc1	MARV entry inh inconclusive, HCV inhibitor 1.26µM, VACV Venus inh inconclusive
CCC1CN(Cc2c(C)nc3sccn23)Cc2cc(OC)ccc2O1 (stereo not drawn)	none (no result: MARV entry inh, HCV inhibitor, LASV entry inh)
C#CCN(Cc1nc(N2CCOCC2)c2ccc(Cl)cc2n1)Cc1ccco1	none (no result: MARV entry inh, HCV inhibitor, LASV entry inh)
Cc1cc(C(=O)COC(=O)c2ccc(O)cc2O)c(C)n1-c1ccc(OC(F)F)cc1	MARV entry inh 7.94µM, HCV inhibitor 10µM, LASV entry inh inconclusive
COc1cc(OC)c(CN2CCOc3ccc(CN4CCC(O)CC4)cc3C2)c(OC)c1	none (no result: MARV entry inh, HCV inhibitor, LASV entry inh)
Cc1nn2c(NCCN3CCOCC3)c3c(nc2c1-c1ccccc1)CCCC3	MARV entry inh inconclusive, HCV inhibitor inconclusive
O=C(Nc1ccccc1Br)C1CC(=O)N(c2ccc3c4c(cccc24)CC3)C1 (stereo not drawn)	MARV entry inh 10µM, HCV inhibitor inconclusive, LASV entry inh inconclusive
COc1ccc(C(=O)Nc2nnc(SCC(=O)NC3CC3)s2)cc1	MARV entry inh 10µM, LASV entry inh inconclusive
CCN1CCN(c2ccc(S(=O)(=O)N3CCCCC3)cc2NC(=O)/C=C/c2ccc(F)cc2)CC1	MARV entry inh inconclusive, HCV inhibitor inconclusive
C=CCOc1ccc(CN(C)CC(O)COc2cccc3ccccc23)cc1 (stereo not drawn)	MARV entry inh inconclusive, HCV inhibitor 31.6µM, LASV entry inh inconclusive
Nc1c(C(O)(C(F)(F)F)C(F)(F)F)cc(C(O)(C(F)(F)F)C(F)(F)F)c2ccccc12	MARV entry inh 11µM, HCV inhibitor inconclusive, Vaccinia mCherry 11µM, LASV entry inh 22µM, VACV Venus inh inconclusive
COc1ccc(C2C3=C(Nc4ncnn42)c2ccccc2CCC3)cc1 (stereo not drawn)	none
Cc1cc(C(=O)CC#N)c(C)n1-c1ccc(OC(F)F)cc1	HCV inhibitor inconclusive
C[C@]12CC[C@H]3C(CCC4(O)CC(O)CC[C@]34C=O)C1=CC[C@H]2c1ccc(=O)oc1 (stereo partly drawn)	none (no result: MARV entry inh, Vaccinia mCherry, LASV entry inh, VACV Venus inh)
COc1ccc(C2CC(O)(c3ccccc3)Oc3cc(OC)ccc32)cc1 (stereo not drawn)	HCV inhibitor 4.47µM, Vaccinia mCherry inconclusive, VACV Venus inh inconclusive (no result: MARV entry inh, LASV entry inh)
CCCCC(=NCCc1c(C)[nH]c2ccc(OC)cc12)C1=C(O)CC(c2ccccc2)CC1=O (stereo not drawn)	MARV entry inh 7.9µM, HCV inhibitor inconclusive, Vaccinia mCherry inconclusive, LASV entry inh inconclusive
CCOC(=O)C(C)Sc1nc2c(c(=O)[nH]c(=O)n2C)n1Cc1ccc(Cl)cc1 (stereo not drawn)	HCV inhibitor 2.8µM (no result: MARV entry inh, LASV entry inh)
O=C1c2ccccc2C(=O)c2c(NCCCN(CCO)CCO)cccc21	MARV entry inh inconclusive, HCV inhibitor 14.1µM, Vaccinia mCherry inconclusive
c1ccc(NCc2ccccn2)cc1	LASV entry inh inconclusive (no result: Vaccinia mCherry, VACV Venus inh)
Cc1ccccc1NC(=O)C1CC(=O)N(c2ccc3c4c(cccc24)CC3)C1 (stereo not drawn)	none
Cc1cc2cc(C(c3nnnn3C3CCCC3)N(Cc3cccnc3)Cc3ccco3)c(=O)[nH]c2cc1C (stereo not drawn)	MARV entry inh 4.1µM, LASV entry inh inconclusive
